The panel holds about 83,000 compounds, 20% with a hit somewhere; the sample as a whole holds those more often.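 48-hour exposure, single concentration, 96-well plates; percent growth endpoint where 0 means no net growth. Active: below 10.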 Activity calls are given as the source filed them.
Legend:
Assay in all cases: NCI-60 one-dose screen, 48 h (100 = growth as untreated, 0 = no growth, -100 = all killed)
Settings in all cases: 10 µM unless noted
[1] = test system: HCT-15 colon
[2] = test system: HT29 colon
[3] = test system: SNB-75 CNS
[4] = test system: SNB-19 CNS
[5] = test system: U251 CNS
[6] = test system: PC-3 prostate
[7] = test system: SK-MEL-5 melanoma
[8] = test system: UACC-62 melanoma
[9] = test system: LOX IMVI melanoma
[10] = test system: SK-MEL-28 melanoma
[11] = test system: SK-MEL-2 melanoma
[12] = test system: EKVX NSCLC
[13] = test system: SN12C renal
[14] = test system: UO-31 renal
[15] = test system: TK-10 renal
[16] = test system: ACHN renal
[17] = test system: CAKI-1 renal
[18] = test system: CCRF-CEM leukemia
[19] = test system: MOLT-4 leukemia

Measured: growth

CC(Sc1nc2ccccc2c(=O)n1CCc1ccc(S(N)(=O)=O)cc1)C(=O)Nc1ccc(Cl)cc1 (centres undefined)
inactive: [1] 67.9% | [2] 89.5% | [3] 83.3% | [4] 90.1% | [5] 84.1% | [6] 81.7% | [7] 79.4% | [8] 73.6% | [9] 88.3% | [10] 105% | [11] 80.9% | [12] 70.3% | [13] 86.2% | [14] 53.8% | [15] 80.1% | [16] 86.3% | [17] 75.6% | [18] 63.7% | [19] 68.3%

COc1cc2c(c(O)c1Br)C(=O)c1c(O)cc(C[C@H](C)O)cc1[C@H]2[C@H]1c2cc(C[C@H](C)O)cc(O)c2C(=O)c2c1cc(OC)c(Br)c2O
active: [1] 8.27% | [3] -6.83% | [7] -74.1% | [8] 4.54% | [9] 4.77% | [11] -38.2% | [12] 9.77% | [13] 9.01% | [14] -29% | [16] -46.1% | [17] 4.31% | [19] -0.594%
inactive: [2] 11% | [4] 18.1% | [5] 10.3% | [6] 16.2% | [10] 31.8% | [15] 37% | [18] 10.1%

CCCCOc1ccc(/C(C)=N/Nc2cc(C)nc3ccc(Br)cc23)cc1
inactive: [2] 45.1% | [3] 103% | [4] 91.9% | [5] 31.9% | [6] 80.3% | [7] 96.7% | [8] 98.5% | [9] 33.9% | [10] 106% | [11] 108% | [12] 88.2% | [13] 82.5% | [14] 67.7% | [15] 112% | [16] 103% | [17] 82.9% | [18] 64.6% | [19] 83.5%
active: [1] 7.75%

O=C(CCN1CCCC1)Nc1ccc2c(Nc3ccc(F)cc3)c3ccccc3nc2c1
active: [1] -31.9% | [2] 4.15% | [5] -42.1% | [6] 8.99% | [9] -61.2% | [10] -40.8% | [13] 9.14% | [14] -89.1% | [15] -20.1% | [16] -13.3% | [17] -75.9% | [18] -17.8% | [19] -9.71%
inactive: [3] 16.3% | [4] 13.8% | [7] 33.9% | [8] 21.5% | [11] 49% | [12] 47.5%

COc1ccc(C(=O)NNc2nc(Cl)nc(N3CCN(C(c4ccccc4)c4ccccc4)CC3)n2)cc1
inactive: [3] 61.5% | [4] 45.4% | [5] 71.4% | [7] 90.7% | [8] 33.1% | [10] 53.9% | [11] 48.8% | [12] 82.4% | [13] 21.1% | [14] 87% | [15] 95% | [16] 22.8% | [17] 21.2%
active: [1] -37% | [2] -57.3% | [6] -13.3% | [9] -64.3% | [18] -8.69% | [19] -39.2%

CCCOC(=O)N[C@H]1CCc2cc(OC)c(OC)c(OC)c2-c2ccc(SC)c(=O)cc21
active: [7] -14.6% | [18] 4.23% | [19] 7.04%
inactive: [1] 14.8% | [2] 14.2% | [3] 34.3% | [4] 36.2% | [5] 19.6% | [6] 29.5% | [8] 41.5% | [9] 18.6% | [10] 58.7% | [11] 50.8% | [12] 51.5% | [13] 29.5% | [14] 38.3% | [15] 48.2% | [16] 27.8% | [17] 19.8%

CC1=C(C(=O)/C=C/c2ccc(N(C)C)cc2)C(c2ccccc2)NC(=S)N1 (centres undefined)
inactive: [1] 105% | [2] 102% | [3] 86.9% | [4] 95.1% | [5] 101% | [6] 98.3% | [7] 99.3% | [8] 94.3% | [9] 98.5% | [10] 110% | [11] 102% | [12] 97.7% | [13] 96.9% | [14] 75.4% | [15] 107% | [16] 100% | [17] 89.8% | [18] 108% | [19] 101%

CCCOc1ccc(/C=N/Nc2cc(C)nc3ccc(Cl)cc23)cc1
inactive: [3] 104% | [4] 58.6% | [6] 48.6% | [7] 79.9% | [8] 88.6% | [10] 64.8% | [11] 91.4% | [12] 72.8% | [15] 102% | [16] 23.3% | [17] 74.2%
active: [1] -44.4% | [2] -6.94% | [5] -58.3% | [9] -95.7% | [13] -10.8% | [14] 7.59% | [18] 2.96% | [19] -42.5%

C=CC(=O)N[C@@H](/C=C/C(=O)OCC)Cc1ccc(-c2cc(Cl)cc(Cl)c2)cc1
active: [7] -88.2% | [8] 9% | [13] 3.95% | [15] 6.04% | [19] 1.95%
inactive: [1] 15.2% | [2] 20.3% | [3] 40.3% | [4] 33.9% | [5] 20.2% | [6] 16.9% | [9] 36.6% | [10] 39.8% | [11] 14.1% | [12] 20% | [14] 14.2% | [16] 26.7% | [17] 35.9% | [18] 17.2%

O=C(Nc1ccccc1C(=O)N/N=C(\c1ccccc1)c1ccccn1)c1ccc(F)cc1
inactive: [1] 32.5% | [2] 25.2% | [3] 16.2% | [4] 25.5% | [5] 17.8% | [6] 36.5% | [10] 33.7% | [11] 37.2% | [12] 16.8% | [13] 26.6% | [15] 49.1% | [16] 14.1% | [19] 12.8%
active: [7] -7.66% | [8] 1.28% | [9] 8.38% | [14] 1.98% | [17] 5.29% | [18] 4.15%

CCOC(=O)Nc1ccc(-c2ccc3c(c2)NC(=O)/C3=C\c2ccc[nH]2)cc1
inactive: [1] 84.6% | [2] 105% | [3] 89% | [4] 99.3% | [5] 87.9% | [6] 101% | [7] 99.2% | [8] 101% | [9] 97.2% | [10] 111% | [11] 114% | [12] 30.8% | [13] 102% | [14] 72.6% | [15] 77% | [16] 100% | [17] 93.7% | [18] 98.3% | [19] 98.8%

COc1cc2oc(-c3cccc(C(=O)Nc4ccccc4)c3)cc(=O)c2c(O)c1OC
inactive: [1] 92.8% | [2] 54.2% | [3] 21.8% | [4] 57.7% | [5] 36.9% | [6] 71% | [7] 71.7% | [8] 38.9% | [9] 88.1% | [10] 87.4% | [11] 65% | [12] 97.9% | [13] 74.8% | [14] 59.7% | [15] 60.8% | [16] 58% | [17] 48.9% | [18] 100% | [19] 99.7%

Cn1ccnc1C(=O)/C=C/c1ccc(CC(=O)Nc2ccc(Cl)cc2)cc1
inactive: [3] 11.8% | [6] 32.7% | [7] 33.3% | [8] 35% | [9] 13.1% | [10] 70.9% | [11] 89.7% | [12] 40.6% | [14] 23.3% | [15] 27% | [16] 49.8% | [17] 34.7%
active: [1] 5.48% | [2] 3.03% | [4] 6.66% | [5] 6.28% | [13] 2.21% | [18] 4.18% | [19] 5.64%

COc1cccc(/C=N/NC(=O)c2cnn3c2NC(c2ccccc2)C3)c1Oc1ccccc1 (centres undefined)
inactive: [1] 49.8% | [2] 41.5% | [3] 60.8% | [4] 75.4% | [5] 83.9% | [6] 72.3% | [7] 73% | [8] 62.3% | [9] 84.5% | [10] 79.1% | [11] 66.2% | [12] 93.7% | [13] 104% | [14] 77.4% | [15] 94.3% | [16] 87% | [17] 78.2% | [18] 79.4% | [19] 75.2%

COc1cc(-c2csc(NC(=O)c3cc(F)cc(C(F)(F)F)c3)n2)cc(OC)c1OC
active: [2] 6.41%
inactive: [1] 34.3% | [3] 19.3% | [4] 40.2% | [5] 31.3% | [6] 36% | [7] 53.2% | [8] 43.6% | [9] 27% | [10] 50.3% | [11] 14.9% | [12] 50% | [13] 35% | [14] 45.3% | [15] 65.1% | [16] 49.1% | [17] 42.7% | [18] 17% | [19] 25.8%

COc1cc2nc(-c3ccc(C(F)(F)F)cc3)cc(OCCCN3CCOCC3)c2cc1OC
inactive: [2] 17.4% | [4] 61% | [5] 42.6% | [6] 42.1% | [10] 42.1% | [11] 47.4% | [12] 61.6% | [13] 41.3% | [14] 33% | [15] 96.6% | [16] 34.3% | [18] 37.5% | [19] 44.9%
active: [1] 7.76% | [3] -9.47% | [7] -33.1% | [8] -26.1% | [9] -82.1% | [17] -13.1%
